# Measured values published in a collection of fitness landscapes (doi:10.1016/j.celrep.2020.107928).
# Over roughly 81,000 sequences, “one-hybrid fitness for binding NBS DNA” has its median near -0.1; the highest 2% begin near 0.36. The entries come from a sample that favours the highest values as a whole.
# B1: Caulobacter ParB omega fusion; a variant is named by its letters at X, in order, B8GW30 (parent)
# chain: MESVVVGEPGMSEGRRGLGRGLSALLGEVDAAPAQAPGEQLGGSREAPIEILQRNPDQPRRTFREEDLEDLSNSIREKGVLQPILVRPSPDTAGEYQIVAGERAWRAAQRAGLKTVPIMVRELDDLAVLEIGIIENVQRADLNVLEEALSYKVLMEKFERTQENIAQTIGKSXSHVANXMRLLXLPDEVQSYLVSGELTAXHARAIAAAADPVALAKQIIEGGLSVRETEALARKAPNLSAGKSKGGRPPRVKDTDTQALESDLSSVLGLDVSIDHRGSTGTLTITYATLEQLDDLCNRLTRGI
# Variants of: B1
# Assay: one-hybrid fitness for binding NBS DNA (the Noc-binding site; scaled: cognate 1, non-cognate 0); higher = stronger binding
# Details: with NBS DNA site
# Procedure, shortened: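 On M9-minus-histidine containing 0.1 mM IPTG and 5 mM 3-AT, E. coli USO cells with a HIS3 reporter, site 19 bp from the promoter, grew 48 hours at 37°C to select Caulobacter ParB libraries randomised at four specificity codons. Plasmids from before and after were Illumina-sequenced, with three replicate libraries pooled and variants under 10 reads left out. Fitness is the log change in variant-to-wild-type read ratio, rescaled against cognate and non-cognate.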
row,Variant,one-hybrid fitness for binding NBS DNA
1,KFHF,≤ 0.2
2,LSDV,≤ 0.2
3,QMHF,≤ 0.2
4,GKLV,≤ 0.2
5,PMVT,≤ 0.2
6,VREL,≤ 0.2
7,QRSD,0.208
8,QRSS,0.659
9,QPSQ,≤ 0.2
10,QCSQ,0.271
11,QRSQ,0.434
12,QRSP,≤ 0.2
13,MSPC,≤ 0.2
14,KWCV,≤ 0.2
15,LAAG,≤ 0.2
16,HYQF,≤ 0.2
17,QSFR,0.37
18,QCFR,0.517
19,QPFR,≤ 0.2
20,QSFN,≤ 0.2
21,QSFH,≤ 0.2
22,QDFR,≤ 0.2
23,FCHW,≤ 0.2

row,Variant,one-hybrid fitness for binding NBS DNA
1,TICV,≤ 0.2
2,LGEA,≤ 0.2
3,FLQL,≤ 0.2
4,LSCN,≤ 0.2
5,HMKT,≤ 0.2
6,TSIM,≤ 0.2
7,LVHF,≤ 0.2
8,QMYC,≤ 0.2
9,QMRC,0.406
10,QTRC,0.548
11,QTYC,≤ 0.2
12,QCYC,0.204
13,QMDC,≤ 0.2
14,QCRC,0.512
15,QKYC,≤ 0.2
16,QKRC,0.425
17,QKDC,≤ 0.2
18,QTDC,≤ 0.2
19,QPRC,≤ 0.2
20,PNKD,≤ 0.2
21,RLIW,≤ 0.2
22,CRYF,≤ 0.2
23,IAWR,≤ 0.2

row,Variant,one-hybrid fitness for binding NBS DNA
1,GMPT,≤ 0.2
2,VMEC,≤ 0.2
3,LQWD,≤ 0.2
4,PYKF,≤ 0.2
5,ENTG,≤ 0.2
6,QSDC,≤ 0.2
7,QRYC,0.296
8,QSYC,≤ 0.2
9,QREC,0.22
10,QRRC,0.489
11,QSRC,0.374
12,IMYD,≤ 0.2
13,YWMG,≤ 0.2
14,QRFT,0.723
15,QCFT,0.424
16,QPFT,≤ 0.2
17,NRAT,≤ 0.2
18,QRAT,0.797
19,DRAT,≤ 0.2
20,QSFT,0.315
21,RWNW,≤ 0.2
22,MQNW,≤ 0.2
23,DCWS,≤ 0.2

row,Variant,one-hybrid fitness for binding NBS DNA
1,TDLC,≤ 0.2
2,NLFC,≤ 0.2
3,PGYI,≤ 0.2
4,MRFG,≤ 0.2
5,SRKF,≤ 0.2
6,PKCF,≤ 0.2
7,VYYR,≤ 0.2
8,QSKG,0.302
9,QTIG,≤ 0.2
10,QTKG,0.503
11,QRVG,0.232
12,QCKG,0.377
13,QIKG,≤ 0.2
14,QPKG,≤ 0.2
15,QRKG,0.485
16,QTVG,≤ 0.2
17,KESF,≤ 0.2
18,IFWR,≤ 0.2
19,KAHR,≤ 0.2
20,AQIS,≤ 0.2
21,RGNV,≤ 0.2
22,HSPH,≤ 0.2
23,WDHG,≤ 0.2

row,Variant,one-hybrid fitness for binding NBS DNA
1,KMKY,≤ 0.2
2,QYVQ,0.313
3,QYRQ,0.435
4,QYNQ,≤ 0.2
5,QYCQ,≤ 0.2
6,QYSQ,≤ 0.2
7,QYKQ,0.394
8,RSEI,≤ 0.2
9,SPTR,≤ 0.2
10,RTKH,0.651
11,RTDY,≤ 0.2
12,RPKY,≤ 0.2
13,RTVP,≤ 0.2
14,RTVN,≤ 0.2
15,RTVH,≤ 0.2
16,RTKY,0.418
17,RTVY,≤ 0.2
18,RTRY,0.38
19,RTKD,≤ 0.2
20,RTVS,0.39
21,RTYY,≤ 0.2
22,QFSY,≤ 0.2
23,LCCW,≤ 0.2

row,Variant,one-hybrid fitness for binding NBS DNA
1,SFAL,≤ 0.2
2,PWTQ,≤ 0.2
3,SYNN,≤ 0.2
4,PQEL,≤ 0.2
5,MDPA,≤ 0.2
6,QCMN,≤ 0.2
7,FPNL,≤ 0.2
8,PFHL,≤ 0.2
9,LLMP,≤ 0.2
10,FGTY,≤ 0.2
11,RTKS,0.622
12,RTKP,≤ 0.2
13,RTKN,0.3
14,ANHS,≤ 0.2
15,KTDT,≤ 0.2
16,KTKT,0.396
17,KTVT,≤ 0.2
18,KTRT,0.44
19,KTYT,≤ 0.2
20,KTFT,≤ 0.2
21,HMYT,≤ 0.2
22,SGID,≤ 0.2
23,QDWR,≤ 0.2

row,Variant,one-hybrid fitness for binding NBS DNA
1,DLYM,≤ 0.2
2,MQVF,≤ 0.2
3,PLIS,≤ 0.2
4,QHVY,≤ 0.2
5,QHQY,≤ 0.2
6,QSKY,0.517
7,QIKD,≤ 0.2
8,QIKY,0.364
9,QSVY,≤ 0.2
10,QHKY,0.529
11,QGKY,≤ 0.2
12,QPKY,≤ 0.2
13,QIKP,≤ 0.2
14,QCKY,0.59
15,QCVY,≤ 0.2
16,GTNT,≤ 0.2
17,RTRV,0.288
18,PYEG,≤ 0.2
